Laboratory results reported in PubChem BioAssay (NCI).
About 79,000 compounds went through this panel and 15% of them were active in at least one assay; those are over-represented in the sample as a whole. The source made the active and inactive calls. Cut-off read from the data, not from the text of the source: active = growth inhibition above about 70%; inactive = the rest.

Assays:
[1] = NCI Yeast Anticancer Drug Screen. Data for the rad52 strain (AID 147);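 note: 0% = growth of vehicle-treated control cultures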; conditions: S. cerevisiae rad52 mutant growth inhibition, active compounds read high
How it was run: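 Screen used a yeast mutant impaired in DNA repair. After compound exposure, growth was measured. Values reflect inhibition compared with vehicle-treated cells.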

[2] = NCI Yeast Anticancer Drug Screen. Data for the wt1 strain (AID 149);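 note: 0% = growth of vehicle-treated wt1 cultures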; conditions: S. cerevisiae wt1 strain (SPY 50644) growth inhibition, active compounds read high
How it was run: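 Each compound is tested on wt1 yeast and the loss of growth versus vehicle gives the inhibition value.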

[3] = NCI Yeast Anticancer Drug Screen. Data for the rad50EPP+ strain (AID 151);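 note: 0% = growth of vehicle-treated control cultures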; conditions: S. cerevisiae rad50 mutant strain, active compounds read high
How it was run: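 Exposing the rad50EPP+ strain to each compound, growth was compared with vehicle-only cultures to give inhibition.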

[4] = NCI Yeast Anticancer Drug Screen. Data for the mgt1 strain (AID 153); conditions: S. cerevisiae mgt1 mutant growth inhibition, active compounds read high
How it was run: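 Genetically defined yeast (mgt1) treated with compound; inhibition of growth expressed against vehicle-treated controls.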

[5] = NCI Yeast Anticancer Drug Screen. Data for the rad50 strain (AID 155);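 note: 0% = growth of vehicle-only cultures of the same strain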; conditions: S. cerevisiae rad50 strain growth inhibition, active compounds read high
How it was run: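 Vehicle-treated cultures provide the reference for the growth inhibition reported for compound-exposed, repair-deficient yeast.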

[6] = NCI Yeast Anticancer Drug Screen. Data for the mec2-1 strain (AID 157); conditions: S. cerevisiae mec2-1 strain, active compounds read high
How it was run: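 Readout is yeast growth inhibition, normalised to vehicle-treated controls, in the mec2-1 strain exposed to compound.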

[7] = NCI Yeast Anticancer Drug Screen. Data for the rad14 strain (AID 159);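 note: 0% = growth of vehicle-treated control cultures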; conditions: S. cerevisiae rad14 strain growth inhibition, active compounds read high
How it was run: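 Inhibition of growth is reported for a repair-deficient yeast mutant following compound treatment, calculated relative to cultures that received vehicle.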

[8] = NCI Yeast Anticancer Drug Screen. Data for the sgs1 mgt1 strain (AID 161);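 note: 0% = growth of cultures given vehicle only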; conditions: S. cerevisiae sgs1 mgt1 strain, active compounds read high
How it was run: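 Percent growth inhibition was derived by comparing compound-exposed mutant yeast with vehicle-exposed cultures. The strain carries alterations in DNA damage repair.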

[9] = NCI Yeast Anticancer Drug Screen. Data for the CLN2oe strain (AID 163);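 note: 0% = growth of vehicle-only control cultures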; conditions: S. cerevisiae CLN2oe strain, active compounds read high
How it was run: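 Values reflect how much compound exposure reduced yeast growth, referenced to vehicle-exposed cells. Assay organism is a strain with a defined genetic change affecting cell-cycle control.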

[10] = NCI Yeast Anticancer Drug Screen. Data for the cln2 rad14 strain (AID 165);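 note: 0% = growth equal to vehicle treated cultures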; conditions: S. cerevisiae cln2 rad14 strain, active compounds read high
How it was run: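 Relative to vehicle controls, growth inhibition of compound-treated cln2 rad14 yeast was recorded.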

[11] = NCI Yeast Anticancer Drug Screen. Data for the bub3 strain (AID 167); conditions: S. cerevisiae bub3 mutant strain, active compounds read high
How it was run: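 Mutant yeast screening strain plus compound; vehicle-treated cultures serve as the 0% inhibition reference.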

[12] = NCI Yeast Anticancer Drug Screen. Data for the wt2 strain (AID 169); conditions: S. cerevisiae wt2 strain growth inhibition, active compounds read high
How it was run: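 Values express reduction in yeast growth under compound treatment, referenced to vehicle-treated cells.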

[13] = NCI Yeast Anticancer Drug Screen. Data for the mlh1 strain (AID 171);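 note: 0% = growth of vehicle-treated control cultures of the same strain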; conditions: S. cerevisiae mlh1 strain growth inhibition, active compounds read high
How it was run: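 Steps: expose the defined-mutant yeast strain to compound; expose a parallel culture to vehicle; measure growth; express compound effect as inhibition relative to the vehicle culture.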

[14] = NCI Yeast Anticancer Drug Screen. Data for the sgs1 strain (AID 173);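 note: 0% = growth of vehicle-only control cultures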; conditions: S. cerevisiae sgs1 mutant, active compounds read high
How it was run: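 Treat defined-mutant yeast with compound; measure growth; calculate inhibition relative to vehicle-treated cells.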

[15] = NCI Yeast Anticancer Drug Screen. Data for the mlh1 rad18 strain (AID 175); conditions: S. cerevisiae mlh1 rad18 strain growth inhibition, active compounds read high
How it was run: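 Test agents were incubated with a yeast strain of defined genotype (DNA damage repair defect). Inhibition of growth was derived by comparison with vehicle-exposed cultures.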

[16] = NCI Yeast Anticancer Drug Screen. Data for the rad18 strain (AID 177); conditions: S. cerevisiae rad18 mutant growth inhibition, active compounds read high
How it was run: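 A genetically defined yeast mutant impaired in DNA damage repair was treated with test compounds, then its growth was measured against cultures receiving vehicle alone.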

[17] = at 5.0 µM (retest, dose inferred, filed as 0.5)
[18] = at 50.0 µM (retest, dose inferred, filed as 5.0)

Measured: growth inhibition

COc1cccc2c1C(=O)c1c(O)c3c(c(O)c1C2=O)C[C@@](O)(C(C)=O)C[C@@H]3OC1CC(OC(C)=O)C(OC(C)=O)C(C)O1 (stereo partly specified)
inactive: [1]; at 1.2 µM -12% | [1]; at 3.7 µM -7% | [1]; at 11.0 µM 37% | [1]; at 33.0 µM 48% | [1]; at 100.0 µM 40% | [2]; at 1.2 µM -26% | [2]; at 3.7 µM -43% | [2]; at 11.0 µM -46% | [2]; at 33.0 µM -24% | [2]; at 100.0 µM -28% | [3]; at 1.2 µM -11% | [3]; at 3.7 µM -16% | [3]; at 11.0 µM -7% | [3]; at 33.0 µM 7% | [3]; at 100.0 µM 36% | [4]; at 1.2 µM -41% | [4]; at 3.7 µM -51% | [4]; at 11.0 µM -33% | [4]; at 33.0 µM -22% | [4]; at 100.0 µM -11% | [5]; at 1.2 µM -40% | [5]; at 3.7 µM -11% | [5]; [17] 22% | [5]; at 11.0 µM 39% | [5]; at 33.0 µM 51% | [5]; at 50.0 µM 56.2% | [5]; at 100.0 µM 47% | [6]; at 1.2 µM -64% | [6]; at 3.7 µM -46% | [6]; [17] 13% | [6]; at 11.0 µM -34% | [6]; at 33.0 µM -25% | [6]; [18] 41% | [6]; at 50.0 µM 60% | [6]; at 100.0 µM 1% | [7]; at 1.2 µM -35% | [7]; at 3.7 µM -3% | [7]; at 11.0 µM -6% | [7]; at 33.0 µM 10% | [7]; at 100.0 µM 29% | [9]; at 1.2 µM 3% | [9]; at 3.7 µM -2% | [9]; at 11.0 µM 12% | [9]; at 33.0 µM 11% | [9]; at 100.0 µM 19% | [10]; at 50.0 µM 17.3% | [11]; at 1.2 µM -54% | [11]; at 3.7 µM -38% | [11]; at 11.0 µM -50% | [11]; at 33.0 µM -35% | [11]; at 100.0 µM -4% | [12]; at 1.2 µM -23% | [12]; at 3.7 µM -18% | [12]; at 11.0 µM -2% | [12]; at 33.0 µM 0% | [12]; at 100.0 µM 12% | [13]; at 1.2 µM -41% | [13]; at 3.7 µM -37% | [13]; at 11.0 µM -30% | [13]; at 33.0 µM -8% | [13]; at 100.0 µM 18% | [14]; at 1.2 µM -17% | [14]; at 3.7 µM -23% | [14]; at 11.0 µM -14% | [14]; at 33.0 µM -3% | [14]; at 100.0 µM -9% | [15]; [17] 23% | [15]; [18] 62% | [16]; at 1.2 µM -28% | [16]; at 3.7 µM -29% | [16]; at 11.0 µM -16% | [16]; at 33.0 µM -5% | [16]; at 100.0 µM -1%
active: [5]; [18] 76% | [8]; [17] 98% | [8]; [18] 96% | [8]; at 50.0 µM 77% | [10]; [17] 96% | [10]; [18] 97% | [11]; [17] 98% | [11]; [18] 97% | [11]; at 50.0 µM 75.7% | [15]; at 50.0 µM 82.7%

CNC(=O)OCc1c(COC(=O)NC)c2n(c1C)-c1ccc(OC)cc1CCC2
active: [1]; at 33.0 µM 96% | [1]; at 100.0 µM 99% | [2]; at 33.0 µM 96% | [2]; at 100.0 µM 100% | [4]; at 33.0 µM 98% | [4]; at 100.0 µM 99% | [5]; at 33.0 µM 95% | [5]; [18] 99% | [5]; at 50.0 µM 85.7% | [5]; at 100.0 µM 99% | [6]; at 33.0 µM 95% | [6]; [18] 99% | [6]; at 50.0 µM 89.1% | [6]; at 100.0 µM 99% | [7]; at 33.0 µM 98% | [7]; at 100.0 µM 100% | [8]; [18] 99% | [8]; at 50.0 µM 90% | [9]; at 33.0 µM 87% | [9]; at 100.0 µM 100% | [10]; [18] 98% | [10]; at 50.0 µM 88.2% | [11]; at 33.0 µM 97% | [11]; [18] 100% | [11]; at 50.0 µM 87.2% | [11]; at 100.0 µM 99% | [12]; at 100.0 µM 98% | [13]; at 33.0 µM 98% | [13]; at 100.0 µM 99% | [14]; at 33.0 µM 95% | [14]; at 100.0 µM 99% | [15]; [18] 98% | [15]; at 50.0 µM 86.9% | [16]; at 33.0 µM 96% | [16]; at 100.0 µM 98%
inactive: [1]; at 1.2 µM -18% | [1]; at 3.7 µM -24% | [1]; at 11.0 µM -20% | [2]; at 1.2 µM -45% | [2]; at 3.7 µM -53% | [2]; at 11.0 µM -57% | [3]; at 1.2 µM -6% | [3]; at 3.7 µM -7% | [3]; at 11.0 µM -8% | [3]; at 33.0 µM 6% | [3]; at 100.0 µM 15% | [4]; at 1.2 µM -32% | [4]; at 3.7 µM -35% | [4]; at 11.0 µM -34% | [5]; at 1.2 µM -35% | [5]; at 3.7 µM -38% | [5]; [17] 25% | [5]; at 11.0 µM -43% | [6]; at 1.2 µM -61% | [6]; at 3.7 µM -29% | [6]; [17] 2% | [6]; at 11.0 µM -52% | [7]; at 1.2 µM -36% | [7]; at 3.7 µM -16% | [7]; at 11.0 µM -23% | [8]; [17] 17% | [9]; at 1.2 µM -12% | [9]; at 3.7 µM -16% | [9]; at 11.0 µM -5% | [10]; [17] 45% | [11]; at 1.2 µM -16% | [11]; at 3.7 µM -26% | [11]; [17] 45% | [11]; at 11.0 µM -30% | [12]; at 1.2 µM 8% | [12]; at 3.7 µM 9% | [12]; at 11.0 µM -7% | [12]; at 33.0 µM 66% | [13]; at 1.2 µM -42% | [13]; at 3.7 µM -31% | [13]; at 11.0 µM -47% | [14]; at 1.2 µM -15% | [14]; at 3.7 µM -15% | [14]; at 11.0 µM -16% | [15]; [17] 17% | [16]; at 1.2 µM -45% | [16]; at 3.7 µM -43% | [16]; at 11.0 µM -48%
